A selection: hits, their analogues and other compounds. The true share with any hit is near 19%.
DT40 TDP1 no CPT – qHTS for Inhibitors of human tyrosyl-DNA phosphodiesterase 1 (TDP1): qHTS in cells in absence of CPT | DT40 Tdp1-/- hTDP1 cells, no CPT, ATP luminescence, 48 h | Potency, µM (titrated, usually from 46.2 µM), for the others: top-dose activity change, negative = growth inhibition, usual class: inhibitors | hit rate 15% among 420,000 | AID 686978, 2013; also: potency is read from the fitted curve at half-maximal effect; nearly all actives have a fitted effect of over 55% in size
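A cellular qHTS used chicken DT40 cells lacking endogenous Tdp1 but carrying stably transfected human TDP1. Compounds were applied without camptothecin, and cell growth kinetics were judged by ATP-dependent luminescence after ≥48 hr.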
HT1080-NT tox – qHTS for induction of synthetic lethality in tumor cells producing 2HG: qHTS for the HT-1080-NT fibrosarcoma cell line | HT-1080-NT fibrosarcoma viability, CellTiter-Glo ATP luminescence, 48 h | hit rate 1.6% among 360,000 | Potency, µM (series often up to 46.1 µM), for inactives: at the top dose activity, negative = less viability, actives largely listed as cytotoxic | AID 686970, 2013;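 also: NT is the 2HG producing partner of a matched IDH1 knockdown line; potency is read from the fitted curve at half-maximal effect; 0% = DMSO-treated cells and -100% = media-only wells without cells; nearly all actives have a fitted effect of over 55% in size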
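750 cells/well, RPMI + 5% FBS; 2 h settle, compound pin-transfer, 48 h at 37 degrees C. CellTiter-Glo 10 min RT, luminescence. Normalized to DMSO and media-only wells.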
IL1B secr inh – qHTS for Inhibitors of Inflammasome Signaling: IL-1-beta AlphaLISA Primary Screen. THP-1 LPS/ATP IL-1B secretion, AlphaLISA, 16 h; stronger effect = lower value. activity change, % at 57.5 µM. hit rate 4.7% among 360,000; in the data active = activity change below about -50%; inconclusive = mostly about -30% to -49%
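THP-1 cells pretreated 1 hr with compounds (up to 57.5 uM final), then stimulated with LPS (250 ng/mL final) plus ATP (1.25 mM final); secreted IL-1B measured by AlphaLISA after 16 hr, decreased signal indicating inhibition.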
DT40 TDP1 CPT – qHTS for Inhibitors of human tyrosyl-DNA phosphodiesterase 1 (TDP1): qHTS in cells in presence of CPT; hit rate 12% among 420,000; chicken DT40 Tdp1-/-;hTDP1 cells + 20 nM CPT, ATP luminescence, 48 h; AID 686979, 2013; Potency, µM (series often up to 46.2 µM), for the others: top-dose activity change, negative = growth inhibition, actives largely listed as inhibitors; also: potency is read from the fitted curve at half-maximal effect; nearly all actives have a fitted effect of over 55% in size
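Cell growth measured by CellTiter-Glo luminescence after a minimum 48 h, 37 C compound exposure with 20 nM CPT in Tdp1-knockout DT40 cells stably expressing hTDP1, seeded 400/well; qHTS titration format.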
HT1080 IDH1KD tx – qHTS for induction of synthetic lethality in tumor cells producing 2HG: qHTS for the HT-1080-IDH1KD cell line; HT-1080 IDH1 knockdown viability, ATP luminescence, 48 h; Potency, µM (top dose mostly 46.1 µM), without a hit: top-dose activity, negative = toxicity, hits mostly cytotoxic; hit rate 2% among 360,000; AID 686971, 2013;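 also: potency is read from the fitted curve at half-maximal effect; 0% = DMSO wells and -100% = cell-free medium wells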
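Using the IDH1-knockdown HT-1080 line run in the same batch and compound series as the NT line, viability after 48 h at 37 °C was determined by CellTiter-Glo luminescence and expressed as % activity.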
Numbers without * were called inactive; i = inactive; ? = inconclusive; . = not tested or not shown; ! = not active in a repeat; [ ] = remark or other dose. Unless noted, calls follow the shape of the dose curve; as a rule, active = well fitted curve in the direction sought with a large enough effect; inconclusive = small, poorly fitted or top-dose-only effect, or another doubt; inactive = no such curve, though single readings can be large; an effect the other way counts as inactive or inconclusive. Unless noted, % is scaled to controls: 0 for no effect and ±100 for the full control effect.

SMILES	DT40 TDP1 no CPT	HT1080-NT tox	IL1B secr inh	DT40 TDP1 CPT	HT1080 IDH1KD tx
COc1ccccc1C(=O)Nc1ccccc1OCc1cc(=O)n2c(C)csc2n1	16µM*	.	.	?	.
O=C(Nc1cccc(S(=O)(=O)N2CCCCC2)c1)C1CCC1	-13%	-8%	3	-17%	?
CCOC(=O)N1CCN(c2ccc(C(F)(F)F)cn2)CC1	-30%	12%	1	-28%	9%
COc1ccc(C(=O)NCC(c2ccc3c(c2)OCO3)N2CCN(c3ccc(F)cc3)CC2)cc1 (stereo unspecified)	1.6µM*	.	.	3.3µM*	.
Cc1nn(-c2ccccc2Cl)c(Cl)c1/C=N/Nc1nc2ccccc2s1	12µM*	?	12	?	?
O=C(NCc1nnnn1-c1ccc(F)cc1)c1cc2ccccc2o1	0%	1%	?	-15%	0%
CCc1ccc(-c2cc(C)no2)cc1S(=O)(=O)NC(C)Cc1ccco1 (stereo unspecified)	-1%	-15%	5	?	-2%
N#CC(C#N)=C1C(=O)N(CCN2CCCCC2)c2ccccc21	18µM*	1%	?	16µM*	-4%
O=C(N/N=C/c1cn(-c2cccs2)nc1-c1ccccc1)c1ccccc1O	8.2µM*	?	77	13µM*	21µM*
CCCCc1nnc(NC(=O)CCS(=O)(=O)c2ccc(C)cc2)s1	?	2%	6	13µM*	-15%
C=CC(=O)N=c1sc2ccccc2n1-c1ccccc1	2.6µM*	13µM*	-104*	2.6µM*	10µM*
CS(=O)(=O)c1ccc(C(=O)OCC(=O)NCc2cccs2)cc1[N+](=O)[O-]	4.6µM*	?	-97*	5.8µM*	-26%
CCCCN(CCCNC(=O)c1ccc2c(c1)NC(=O)CN2C)c1ccccc1	?	?	-103*	?	?
COc1ccc(C(=O)NCCOc2cccc(OC)c2)cc1	?	1%	4	-11%	4%
O=C(COC(=O)c1cccc(C(F)(F)F)c1)NCc1ccccc1	-25%	8%	i	-19%	12%
CC(C)[C@@H]1CC[C@@H](C)CC1=O	-17%	.	.	-15%	.
Cc1cccn2c(=O)c3cc(C(=O)NC(C)(C)C)n(C)c3nc12	18µM*	.	.	?	.
COc1ccc(NC(=O)/C(C#N)=C/c2ccc(C)o2)cc1	?	.	.	-23%	.
O=C(NCc1ccc2c(c1)OCO2)C(=O)NCC1OCCCN1S(=O)(=O)c1cc(F)ccc1F (stereo unspecified)	1%	4%	-12	1%	0%
COc1ccc(Cc2nnc(NC(=O)Nc3cccc(OC)c3)s2)cc1	-15%	2%	44	3%	-15%
CCc1nc(SCC(=O)N2c3ccccc3CC2C)c2c(C)c(C)sc2n1 (stereo unspecified)	10µM*	6.3µM*	?	9.2µM*	?
O=C1CC(c2cccc(Cl)c2)Cc2nc(N3CCN(c4ccccc4)CC3)ncc21 (stereo unspecified)	-4%	12%	9	-3%	12%
Cc1ccc(C2=NN(C(=S)Nc3ccccc3)C(c3ccco3)C2)cc1 (stereo unspecified)	?	-4%	-20	?	-23%
Cc1c(C(=O)OC(C)C)sc(N)c1C(=O)OC(C)C	?	13%	-61*	-24%	-15%
Cc1ccc(C(=O)C(NC(=O)c2ccco2)N2CCOCC2)cc1 (stereo unspecified)	-11%	12%	7	1%	12%
SMILES	DT40 TDP1 no CPT	HT1080-NT tox	IL1B secr inh	DT40 TDP1 CPT	HT1080 IDH1KD tx
CC(=O)c1ccc(Nc2ccc(-c3ccccc3C)nn2)cc1	-13%	-1%	-19	?	3%
CCOc1cc(/C=C(\C#N)C(=O)Nc2ccccn2)ccc1O	-3%	0%	22	0%	1%
Cc1ccc2c(c1)C(c1ccncc1)=NNC(c1ccccc1)=N2	2%	17%	1	-12%	15%
Cc1ccc(CN2CC[C@H]3C=CCc4cccc(c43)C2)cc1	21µM*	4%	19	?	-1%
CC(=O)Oc1ccc2c(C)cc(=O)oc2c1C(=O)c1ccccc1	-12%	1%	-9	7%	-2%
Cc1ccc(CCNC(=O)CN(c2ccc(C(C)C)cc2)S(=O)(=O)c2c(C)nn(C)c2C)cc1	23µM*	.	.	?	.
N#C/C(=C\C=C\c1ccccc1)c1nc(-c2ccc(Cl)cc2)cs1	?	8%	11	-19%	3%
COc1cccc(C(C(=O)NC2CCCC2)N2CCN(c3cc(C)ccc3C)CC2)c1OC (stereo unspecified)	21µM*	?	-59*	21µM*	?
CCOc1ccc(OCC(=O)Nc2ccc(N3CCCCC3)cc2)cc1	-10%	-7%	-4	-2%	-1%
COc1ccc(C(=O)CC(Nc2ccc([N+](=O)[O-])cc2)c2ccc(OC)cc2)cc1 (stereo unspecified)	18µM*	-9%	-7	?	?
C=CCc1cccc(/C=N/NC(=O)c2ccccc2OC)c1O	?	?	178	?	16µM*
CSCCC(NC(=O)/C(=C/c1ccco1)NC(=O)c1ccco1)C(=O)O (stereo unspecified)	?	3%	.	-5%	-9%
Cc1cccc(C)c1NC(=O)CN(Cc1ccccc1)Cc1ccccc1	21µM*	?	-1	?	?
CC(=O)Nc1ccc(NC(=O)c2cc(S(=O)(=O)N3CCCCC3)ccc2C)cc1	-8%	3%	12	-19%	-1%
COc1ccccc1CN1CC(C(=O)NC2CCOCC2)CCC1=O (stereo unspecified)	-22%	10%	i	7%	29%
CN1C(=O)/C(=C/c2cccc(Cl)c2)Sc2ccc(C(=O)N3CCCC3)cc21	?	3%	-2	?	0%
CCc1cccc2c(-c3ccccc3)nc(SCC(=O)Nc3ccccc3OC)nc12	18µM*	.	.	?	.
Cc1ccc(C(=O)N2C3C=CC(C3)C2(C(F)(F)F)C(F)(F)F)cc1 (stereo unspecified)	-23%	14%	24	-26%	6%
Cc1ccc(CNC(=O)CCCn2c(=O)c3ccccc3n(CC(=O)Nc3ccc(C)c(C)c3)c2=O)cc1	-19%	.	.	-14%	.
CCC(CC)c1nnc(NC(=O)CCS(=O)(=O)Cc2ccccc2)s1	15µM*	?	-18	?	-19%
CN(Cc1ccccc1)CC(O)COc1ccc(CNCc2cccnc2)cc1 (stereo unspecified)	?	-9%	-14	23µM*	?
